Measured values from the supplement of paper PMC6555819.

Experiments:
Test in all cases: PBM binding z-score (relative to random genomic background probes); higher = stronger binding; sequences stand for … in GC…GCGATTGACAGCGTAGAATGAAGG
[1] = tested on: PPARg:RXRa DBDmut IVT, anti-RXR (DBD mutation: RXRa K156A/R161A, NR concentration 270 nM, RXRa partner concentration 90 nM)
Outline: (§1)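 Custom Agilent 4×180K protein-binding microarrays carried double-stranded probes, each with a 34-nt variable region. These regions held direct-repeat seeds, single-nucleotide variants, half-site ablations and random human genomic background sequences. Ligand-free nuclear receptor dimers were incubated on the arrays for 1 h, antibodies against each partner (one per run) detected binding, and scanned fluorescence was regression-normalized. Binding z-scores take the random background probes as reference.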

[2] = tested on: PPARg:RXRa IVT, anti-PPARg (NR concentration 270 nM, RXRa partner concentration 90 nM)
Outline: as §1

[3] = tested on: PPARg DBDmut IVT, anti-PPARg (DBD mutation: PPARg1 K132A/R137A, NR concentration 270 nM)
Outline: as §1

[4] = tested on: PPARg homodimer (NR concentration 180 nM)
Outline: as §1

[5] = tested on: PXR:RXRa (NR concentration 270 nM, RXRa partner concentration 90 nM)
Outline: as §1

[6] = tested on: PXR homodimer (NR concentration 270 nM)
Outline: as §1

[7] = tested on: RARa:RXR (NR concentration 270 nM, RXRa partner concentration 90 nM)
Outline: as §1

[8] = tested on: RARa homodimer (NR concentration 270 nM)
Outline: as §1

[9] = tested on: RARb:RXRa (NR concentration 270 nM, RXRa partner concentration 90 nM)
Outline: as §1

[10] = tested on: RARb homodimer (NR concentration 270 nM)
Outline: as §1

[11] = tested on: RARg:RXRa (NR concentration 270 nM, RXRa partner concentration 90 nM)
Outline: as §1

[12] = tested on: RARg homodimer (NR concentration 270 nM)
Outline: as §1

[13] = tested on: RXRa DBDmut IVT, anti-RXR (DBD mutation: RXRa K156A/R161A, NR concentration 90 nM)
Outline: as §1

[14] = tested on: RXRa homodimer (NR concentration 180 nM)
Outline: as §1

[15] = tested on: THRa:RXRa (NR concentration 90 nM, RXRa partner concentration 90 nM)
Outline: as §1

[16] = tested on: THRa homodimer (NR concentration 90 nM)
Outline: as §1

[17] = tested on: VDR homodimer (NR concentration 270 nM)
Outline: as §1

Sequence | PBM binding z-score [1] | PBM binding z-score [2] | PBM binding z-score [3] | PBM binding z-score [4] | PBM binding z-score [5] | PBM binding z-score [6] | PBM binding z-score [7] | PBM binding z-score [8] | PBM binding z-score [9] | PBM binding z-score [10] | PBM binding z-score [11] | PBM binding z-score [12] | PBM binding z-score [13] | PBM binding z-score [14] | PBM binding z-score [15] | PBM binding z-score [16] | PBM binding z-score [17]
CGAACTAGGTCACCAGGACGGTGAAGAGGTTGGA | 7.98 | 8.73 | 2.21 | 2.07 | 1.18 | -0.299 | 2.21 | -0.518 | 4.26 | 3.1 | 4.28 | 5.25 | 0.756 | 3.01 | 3.04 | 0.961 | 0.435
CGAACTAGGTCAAAGGACGGTGAAAGGCGACGTA | 7.71 | 8.31 | 2.26 | 1.81 | 0.75 | -0.279 | 2.05 | 0.114 | 3.76 | 2.59 | 3.97 | 4.3 | 1.49 | 2.68 | 2.3 | -0.112 | -0.106
CGAACTAGGTCACCAGGACAGTGTAGAGGTTGGA | 8.42 | 8.73 | 1.75 | 2.71 | 1.58 | -0.179 | 2.54 | 0.514 | 4.1 | 3.53 | 4.35 | 5.47 | 1.65 | 3.25 | 3.47 | 2.14 | 0.343
ATATGTAGTTTAGGGTCATTCAGAAAGTAGGGAA | 1.43 | 2.8 | 1.5 | 2.89 | 4.68 | 1.83 | 5.48 | 1.75 | 3.42 | 3.24 | 4.01 | 2.73 | 2.93 | 5.24 | 4.29 | 3.64 | 4.3
ATATGTAGGTGAGGGTCATTCAGAAAGTAGGGAA | 7.49 | 7.69 | 2.2 | 2.51 | 3.02 | 1.81 | 3.81 | 2 | 2.97 | 3.13 | 3.24 | 3.06 | 1.67 | 3.67 | 2.56 | 1.31 | 2.76
CGAACTAGGTCACCAGCACAGTGAAGAGGTTGGA | 8.34 | 8.76 | 0.181 | 1.79 | 1.41 | 0.0792 | 2.39 | 0.262 | 4.11 | 3.37 | 4.43 | 5.44 | 1.35 | 3.29 | 3.1 | 1.29 | 0.496
ATATTTAGGTTAGGGTCATTCAGAAAGTAGGGAA | 5.81 | 5.68 | 3.04 | 4.04 | 4.34 | 2.43 | 4.64 | 4.29 | 3.73 | 3.47 | 4.06 | 3.55 | 2.76 | 4.71 | 4.2 | 3.85 | 4.22
CGAACTAGGTCACCAGGACAGGGAAGAGGTTGGA | 8.23 | 8.76 | 5.57 | 4.22 | 1.22 | 0.127 | 2.58 | 0.696 | 4.13 | 3.18 | 4.35 | 4.97 | 1.23 | 2.96 | 3.26 | 1.9 | 0.549
CTAACTAGGTCACCAGGACAGTGAAGAGGTTGGA | 8.89 | 9.08 | -0.261 | 1.88 | 1.42 | 0.375 | 2.8 | 0.69 | 4.28 | 3.4 | 4.69 | 5.53 | 1.67 | 3.98 | 3.51 | 2.16 | 0.856
ATATGTAGGTTAGGGTCATTAAGAAAGTAGGGAA | 6.33 | 6.81 | 3.64 | 3.28 | 3.9 | 1.85 | 4.79 | 1.97 | 3.32 | 3.33 | 3.59 | 2.76 | 2.22 | 4.57 | 3.9 | 2.76 | 3.54
CGAACTAGGTCATAGGACAGTGAAAGGCGACGTA | 7.81 | 8.5 | 0.801 | 1.9 | 1.2 | -0.212 | 2.17 | 0.173 | 3.5 | 2.66 | 3.62 | 3.88 | 1.21 | 3.11 | 2.64 | 0.357 | 0.417
ATATGTAGGTTAGGGTCACTCAGAAAGTAGGGAA | 6.7 | 6.76 | 1.93 | 3.25 | 3.88 | 1.5 | 4.51 | 1.73 | 3.8 | 3.57 | 3.98 | 3.56 | 1.74 | 5.09 | 4.21 | 3.46 | 2.6
CGCACTAGGTCACCAGGACAGTGAAGAGGTTGGA | 8.2 | 8.52 | 2.13 | 1.92 | 1.29 | 0.413 | 2.48 | 0.466 | 4.12 | 3.34 | 4.53 | 5.06 | 1.09 | 3.23 | 3.34 | 2.35 | 1.14
ATATGTAGGTTAGGTTCATTCAGAAAGTAGGGAA | 6.23 | 5.61 | 2.4 | 1.77 | 2.89 | 2.26 | 2.24 | 1.68 | 1.5 | 1.29 | 1.47 | 1.35 | 3.43 | 2.17 | 1.8 | 0.787 | 5.47
CGAACTAGGTCACCAGGTCAGTGAAGAGGTTGGA | 8.35 | 8.61 | 0.92 | 2.94 | 3.16 | 0.301 | 4.36 | 1.02 | 4.61 | 4.64 | 5.69 | 6.17 | 1.7 | 4.83 | 3.89 | 2.72 | 1.52
CGAACTAGGACAAAGGACAGTGAAAGGCGACGTA | 4.53 | 4.05 | -0.402 | 0.327 | -0.405 | -0.257 | -0.272 | -0.328 | 1.12 | 0.856 | 0.618 | 1.24 | -0.1 | 0.0792 | 0.519 | -0.508 | -0.415
CGAACTAGGTCACCAAGACAGTGAAGAGGTTGGA | 7.83 | 8.54 | 0.905 | 1.16 | 1.14 | -0.2 | 1.99 | 0.703 | 4.07 | 3.11 | 4.04 | 4.97 | 1.29 | 3.06 | 2.74 | 1.28 | 0.496
ATATGTAGGTTCGGGTCATTCAGAAAGTAGGGAA | 3.06 | 4.01 | 1.7 | 2.61 | 3.53 | 1.57 | 3.97 | 1.72 | 2.5 | 2.51 | 2.82 | 2.25 | 2.71 | 3.45 | 3.7 | 2.82 | 4
CGAACTAGGTCACCAGGGCAGTGAAGAGGTTGGA | 8.17 | 8.88 | 0.642 | 1.95 | 1.7 | -0.014 | 2.53 | 0.458 | 4.22 | 3.62 | 4.53 | 5.52 | 1.03 | 3.26 | 3.09 | 1.39 | 0.712
CGAACTAGGTCAGCAGGACAGTGAAGAGGTTGGA | 7.67 | 7.57 | 0.821 | 0.528 | 0.361 | -0.536 | 0.95 | -0.352 | 3.61 | 2.84 | 2.91 | 3.91 | 0.0956 | 1.51 | 2 | 0.264 | -0.272
ATATGTAGGTTATGGTCATTCAGAAAGTAGGGAA | 6.83 | 6.63 | 2 | 1.64 | 0.998 | 0.449 | 1.17 | 1.24 | 1.4 | 1.22 | 1.16 | 1.22 | 0.958 | 1.32 | 1.05 | 0.5 | 0.656
CGAACTAGATCACCAGGACAGTGAAGAGGTTGGA | 3.19 | 1.58 | -0.163 | 0.192 | -0.455 | -0.0713 | -0.108 | -0.196 | -0.0219 | 0.0313 | -0.13 | 0.172 | 0.251 | 0.0064 | 0.901 | 0.52 | -0.172
CGAACTAGTTCAAAGGACAGTGAAAGGCGACGTA | 0.0129 | 0.499 | -0.185 | 0.158 | 0.27 | 0.322 | 0.253 | 0.148 | 1.91 | 1.43 | 1.25 | 1.73 | 2.02 | 0.848 | 0.426 | -0.6 | 0.808
ATATGTAGGTTAGGCTCATTCAGAAAGTAGGGAA | 6.49 | 5.75 | 1.4 | 0.501 | -0.124 | 0.16 | -0.184 | 0.657 | 0.339 | 0.0368 | 0.252 | 0.612 | 0.0964 | 0.205 | 0.086 | -0.237 | -0.178
CGAACTAGGTCACCACGACAGTGAAGAGGTTGGA | 8.39 | 9 | 4.26 | 2.32 | 1.46 | -0.289 | 2.78 | 0.591 | 4.21 | 3.15 | 4.59 | 5.39 | 1.66 | 3.31 | 3.02 | 1.16 | 0.592
CGAAGTAGGTCACCAGGACAGTGAAGAGGTTGGA | 8.22 | 8.92 | 0.944 | 1.76 | 1.71 | 0.236 | 2.78 | 0.426 | 3.99 | 3.32 | 4.39 | 5.16 | 1.03 | 3.57 | 2.85 | 1.2 | 0.581
CGAACTAGGTCAAACGACAGTGAAAGGCGACGTA | 8.02 | 8.26 | 0.569 | 1.9 | 1.19 | -0.315 | 2.13 | 0.265 | 3.7 | 2.49 | 4.21 | 4.7 | 1.76 | 3.32 | 2.29 | 0.23 | 0.347
CGAACCAGGTCACCAGGACAGTGAAGAGGTTGGA | 5.49 | 6.38 | 0.103 | 2.28 | 2.81 | 0.0931 | 3.75 | 0.523 | 4.37 | 3.59 | 5.06 | 5.35 | 2.04 | 4.73 | 3.94 | 2.77 | 1.62
